Bioassay records from PubChem.
Compounds with a hit are over-represented: about 20% of the library has one in this group of screens.
Pf growth 96h: Primary qHTS for delayed death inhibitors of the malarial parasite plastid, 96 hour incubation; 320,000 compounds, 6.9% hits; Potency, µM (doses to about 28.7 µM), inactives show top-dose activity change, negative = inhibition, hits mostly inhibitors; P. falciparum luciferase reporter growth, 96 h; further: potency means the concentration at half of the fitted maximal effect; on the % scale 0 is the no-effect control and ±100 the full control effect
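P. falciparum expressing integrated firefly luciferase, in erythrocytes at 2% hematocrit, 0.05% parasitemia, incubated with compounds 96 h at 37 C, 5% CO2. Growth inhibition read as loss of luminescence; two-generation exposure targets delayed-death apicoplast inhibitors.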
HCMV antiviral: qHTS Assay for inhibitors of the human cytomegalovirus (HCMV) | AID 1259415, 2018 | activity change, negative = inhibition, % at 57.5 µM | 410,000 compounds, 4.5% hits | HFF cells, HCMV-luciferase reporter, 72 h; active compounds read low; in the data active means activity change below about -60%; inconclusive means no clear call, values can overlap the other calls; inactive means above about -39%; further: on the % scale 0 is the no-effect control and ±100 the full control effect
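Two-dose cell screen: HFF monolayers treated with compounds and infected with luciferase-expressing HCMV at 1 PFU/cell, 72 h at 37C, then lysed for luciferase measurement.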
CHX counter: Cycloheximide Counterscreen for Small Molecule Inhibitors of Shiga Toxin; 300,000 compounds, 12% hits; max response, %; cell reporter, cycloheximide protein synthesis inhibition counterscreen; AID 2314, 2010; in the data active means max response mostly above about 13%, no sharp cut-off; inactive means mostly below about 14%; further: read at 38.3 µM for the half of the compounds with a filed dose; 0% is about no effect
Pf growth 48h: Primary qHTS for delayed death inhibitors of the malarial parasite plastid, 48 hour incubation; P. falciparum luciferase growth in erythrocytes, 48 h; Potency, µM (titrated, usually from 28.7 µM), inactives show at the highest dose activity change, negative = inhibition, most hits filed as inhibitors; 310,000 compounds, 5.9% hits; further: potency means the concentration at half of the fitted maximal effect; on the % scale 0 is the no-effect control and ±100 the full control effect
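Compounds are pin-transferred into medium, infected erythrocytes (2% hematocrit, 0.1% parasitemia final) are added, and plates sit one parasite generation at 37 C in 5% CO2. Detection reagent is then added and luminescence measured.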
Shiga toxin inh: A qHTS for Small Molecule Inhibitors of Shiga Toxin. Vero cells, Shiga toxin protein synthesis inhibition reporter. inhibition, % at 38.7 µM. 290,000 compounds, 9.2% hits; in the data active means inhibition mostly above about 28%, no sharp cut-off; inactive means mostly below about 43%; further: 0% is about no effect
* hit, by the source's call; ? = inconclusive; . = no result given; [ ] = another dose, or the depositor's remark. Unless noted, the call rests on the fitted dose curve; in most records, active means well fitted inhibition curve with a large enough effect; inconclusive means small, poorly fitted or top-dose-only effect, or another doubt; inactive means no such curve, though single readings can be large or run the other way.

SMILES	Pf growth 96h	HCMV antiviral	CHX counter	Pf growth 48h	Shiga toxin inh
COc1ccc(-c2[nH]ncc2CN2CCCOc3c(cccc3OC)C2)c(OC)c1	22%	-12	1	-4%	1
COc1ccc(C2CC(c3ccccc3)Nc3nc(NC(=O)c4ccco4)nn32)cc1 (stereo not given)	?	-10	-1	.	-16
C#CCOCCOCCOCCNc1nc(N2CCN(C(=O)CCCCCCCCCCNC(=O)[C@H]([C@@H](C)CC)n3cc(CCCCCN)nn3)CC2)nc(N2CCN(C(=O)CCCCCCCCCCNC(=O)[C@@H]([C@H](C)CC)n3cc(CCCCCN)nn3)CC2)n1	?	.	.	3.3µM*	.
CCN1CCN(S(=O)(=O)c2ccc(S(=O)(=O)N(CC)Cc3ccccc3)cc2)CC1	?	7	-1	13µM*	1
Cc1cccc(C(=O)OCC(=O)NCCCc2ccccc2)c1O	8%	37	-2	.	-5
O=S(=O)(c1ccc(Cl)cc1)N1CCN(C(=S)Nc2ccc(F)c(Cl)c2)CC1	0%	-62*	-2	0.66µM*	-10
CC(C)n1nnnc1SCC(=O)NC1CCCC1	5.2µM*	15	8	51%	14
CCCSc1nnc2n(-c3ccc(OC)cc3)c(=O)c3c4c(sc3n12)COC(C(C)C)C4 (stereo not given)	.	-15	.	.	.
Cc1ccc(NC(=O)CC2SC(=Nc3ccc(O)cc3)NC2=O)cc1 (stereo not given)	?	?	2	-23%	6
COc1ccc(C(=O)NNC(=S)NC(=O)c2cccnc2)cc1	24%	-89*	3	?	9
C=CCN(CC=C)C(=O)c1ccc2nc(Cc3ccc(OC)c(OC)c3)oc2c1	?	-62*	17*	?	13
NC(=O)c1cccnc1OCC(F)(F)F	1%	7	-2	44%	-13
Cc1cccc(OCC(=O)O/N=C(\N)Cc2ccc(Cl)cc2)c1	-12%	-2	9	-5%	30
COc1ccc(OCC(=O)Nc2ccc3c(c2)nc2n3CCSC2)cc1	-29%[5.75 µM]	-38	-3	?	21
CC(C)(C)OC(=O)NCCCCCc1cn([C@@H](CO)C(=O)NCCCCCCCCCCC(=O)N2CCN(C(=O)OC(C)(C)C)CC2)nn1	2.9µM*	-95*	.	1.2µM*	.
Cc1ccc(NC(=O)Cn2c(=O)n(Cc3ccc4c(c3)OCO4)c(=O)c3oc4ccccc4c32)cc1C	.	14	.	.	.
Cc1cc(C(=O)Nc2ccc(OCc3ccccc3)cc2)c(C)o1	28%	-6	24*	-23%	81*
CCCC(C)C(=O)OCC(=O)Nc1ccc(Br)cc1 (stereo not given)	13%	.	-2	-14%	18
CNC1=CC(=O)CC(c2ccccc2)C1 (stereo not given)	12%	76	-2	3%	-25
CN(C(=O)CSc1nc(-c2ccccc2)cn1N)C(c1ccccc1)c1ccccc1	.	-13	-1	12µM*	13
O=C(c1ccccc1)N1CCN(C(=O)c2ccccc2)c2ccccc21	.	-100*	.	.	.
N/C(Cc1cccs1)=N\OC(=O)COc1ccc(Br)cc1	.	-3	30*	16%	23
Cc1ccc(C(=O)n2nc(C)c(S(=O)(=O)N3CCCCCC3)c2C)cc1C	.	24	.	.	.
Cn1nc(C(=O)N2CCN(c3ccc(Cl)cc3)CC2)c2c1-c1ccccc1SC2	.	-71*	.	.	.
C=CCN1C(=O)/C(=C/c2ccc(-c3ccc(F)cc3)o2)SC1=S	57%	-25	5	45%	5
SMILES	Pf growth 96h	HCMV antiviral	CHX counter	Pf growth 48h	Shiga toxin inh
Cc1ccc(C(=O)CSc2ncn[nH]2)cc1	?	27	20*	69%	52
CC(=O)c1c(O)c(C)c(O)c2c1OC1=CC(=O)C(C(C)=O)C(=O)[C@@]12C (stereo not given in full)	24%	10	1	-16%	-13
O=C(Cc1ccccc1)Nc1ccc(Cl)cn1	37%	-26	23*	0%	42
CCC(CC)C(=O)NCCc1cc2ccc(OC)cc2[nH]c1=O	.	-7	-3	29%	-22
CN(C)C(CNC(=O)CCNS(=O)(=O)c1ccccc1C(F)(F)F)c1ccccc1 (stereo not given)	?	-1	.	?	.
Cc1ccc(-c2nc3ccccn3c2NCc2ccc3c(c2)OCO3)cc1	79%	51	45*	95%	54*
O=C(Cn1ncc2c1-c1ccccc1OC2)N1CCc2ccccc21	11%	-1	1	-6%	-6
COc1ccc(/C=C/C(=O)NCCN2CCOCC2)cc1OC	-6%	0	-6	33%	2
O=[N+]([O-])c1cccnc1Sc1ccc(Cl)cc1	10%	-5	-7	.	24
CCCCSc1ncnc2[nH]ncc12	41%	-8	23*	7%	25
COc1ccc(C(=O)CC2SC(N)=NC2=O)cc1 (stereo not given)	0%	-30	-2	13%	2
COc1ccc(-n2ncc3c(NCc4cccs4)ncnc32)cc1	.	19	38*	99%	145*
c1ccc(COc2cccc(CNCc3cccnc3)c2)cc1	7%	18	9	?	13
CCCOc1ccc(N2C(=O)CC(NCc3cccs3)C2=O)cc1 (stereo not given)	5.2µM*	11	-3	-1%	11
CCOC(=O)c1cc2n(c1/N=C/N(C)C)-c1ccccc1C2=O	?	31	0	.	-3
O=C(Nc1ccc(/C=C/c2nc3ccccc3o2)cc1)c1cccc(C(F)(F)F)c1	40%	9	34*	46%	102*
Cc1ccc(-n2cc(CNC(C)Cn3cncn3)c(-c3ccc(F)cc3)n2)cc1 (stereo not given)	11%	-38	10	7.4µM*	39
CCN(CC)S(=O)(=O)c1ccc(NC(=O)Cn2ncc3c([nH]c4ccccc43)c2=O)cc1	.	-2	.	.	.
CCC(c1nnnn1CCc1ccccc1)N1CCN(C(=O)c2ccco2)CC1 (stereo not given)	9.3µM*	-16	-5	-4%	25
CCCOC(=O)c1ccc(NC(=O)/C=C/c2cccs2)cc1	-4%	68	33*	?	73*
CCCCN(CC)CCCNC(=O)c1ccc2c(c1)N(Cc1ccc(C)cc1)C(=O)c1ccccc1S2	.	-98*	.	.	.
CCC(=O)N1CCc2cc(Br)cc(S(=O)(=O)CCC(=O)Nc3ccc(C)c(F)c3)c21	.	-2	.	.	.
CC(C)C(c1nnnn1Cc1ccccc1)N1C(=O)C(=O)c2ccccc21 (stereo not given)	.	-30	.	.	.
